ATG4B inh: blocks human ATG4B protease cleavage of LC3 substrate; AID 504462; Q9Y4P1; ATG4B cleavage of LC3-PLA2, NBD-HPC fluorescence, 1 h; inhibition, % at 8.33 µM; 340,000 tested, 0.51% active; in the data active = inhibition above about 40%
SUMO1-SIM PPI: SUMO1-SIM interaction modulation; AID 602429; inhibition, % at 20 µM; P63165; 360,000 tested, 0.33% active; SUMO1 binding to a labelled peptide, TR-FRET, 1 h; in the data active = inhibition above about 37%
Neddylation inh: blocks human cullin neddylation; P61081+Q13564; TR-FRET cullin neddylation, biochemical; inhibition, % at 25 µM; 360,000 tested, 0.58% active; AID 651699; in the data active = inhibition above about 36%
Rin1 Abl inh: human Rin1-Abl interaction inhibition. TR-FRET Rin1/Abl binding, biochemical. P00519+Q13671. 360,000 tested, 0.4% active. inhibition, % at 7.35 µM; in the data active = inhibition above about 5%, passing the limit was not always enough
Rin1 Abl conf: confirmation of inhibitors of human Rin1-Abl interaction. shares compounds with Rin1 Abl inh. TR-FRET Rin1-Abl binding, purified proteins. inhibition, % at 7.35 µM. 1,300 tested, 49% active
GFP quencher: counter-screen for Rin1-Abl inhibitors: GFP fluorescence quenchers; shares compounds with Rin1 Abl inh; inhibitors/quenchers counterscreen; inhibition, % at 6.75 µM; 1,300 tested, 8.5% active;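 also: ABL1-eGFP fusion protein alone without its partner RIN1-SBP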
GFP quench dose: counter-screen for Rin1-Abl inhibitors: GFP quenchers, dose response; shares compounds with Rin1 Abl inh; GFP fluorescence interference/quenching counterscreen; IC50, µM; 230 tested, under 10 active; AID 602182; call rule not given here;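 also: ABL1-eGFP fusion protein alone without its RIN1 binding partner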
A number is an active result. Most compounds without a hit are left out; they make up all but 1.7% or so of the library. Rule as the data show it, unless noted: active = inhibition above about 6.5%; inactive = the rest.

What do the screens show for `CCNC(=O)C1(C)CCN1CCC(=O)c1ccc(Br)cc1` (centres undefined)?
SUMO1-SIM PPI: inactive; Neddylation inh: inactive; Rin1 Abl inh: inactive

Results for COc1ccc(CNC(=O)C2CCC(=O)N(C3CCCCCC3)C2)c(OC)c1 (centres undefined) ?
SUMO1-SIM PPI: inactive; Neddylation inh: inactive; Rin1 Abl inh: inactive

What do the screens show for `COC(=O)CC(c1ccccc1F)N1Cc2ccccc2C1=O` (centres undefined)?
ATG4B inh: inactive; SUMO1-SIM PPI: inactive; Neddylation inh: inactive; Rin1 Abl inh: inactive

Results for CC1=C(C)C(=O)C(N2CCOCC2)=CC1=O ?
ATG4B inh: inactive; SUMO1-SIM PPI: inactive; Neddylation inh: inactive; Rin1 Abl inh: inactive

What do the screens show for `CCn1c(C)nc2cc(C(=O)N/N=C/c3ccc(O)c(O)c3O)ccc21`?
ATG4B inh: inactive; SUMO1-SIM PPI: inactive; Neddylation inh: inactive; Rin1 Abl inh: 45.2; Rin1 Abl conf: 53.0; GFP quencher: 23.1

Results for COc1ccc([N+](=O)[O-])cc1N(CC(O)CN1C(=O)NC(C)(C)C1=O)S(=O)(=O)c1ccc(C)cc1 (centres undefined) ?
SUMO1-SIM PPI: inactive; Neddylation inh: inactive; Rin1 Abl inh: inactive

How did O=C(CN1CCOCC1)N1N=C(c2cccs2)CC1c1cccs1 (centres undefined) do in these assays?
ATG4B inh: inactive; SUMO1-SIM PPI: inactive; Neddylation inh: inactive; Rin1 Abl inh: inactive

Results for CC1(C)CC(=O)c2cn3c(nc2C1)nc1ccccc13 ?
ATG4B inh: inactive; SUMO1-SIM PPI: inactive; Neddylation inh: inactive; Rin1 Abl inh: 7.8; Rin1 Abl conf: 10; GFP quencher: inactive

Results for Nc1ccn([C@@H]2O[C@H](C(=O)N[C@H](CO)c3ccccc3)[C@@H](O)[C@H]2O)c(=O)n1 ?
SUMO1-SIM PPI: inactive; Neddylation inh: inactive; Rin1 Abl inh: inactive

Results for CC1CCN(C(=O)c2ccc(N3CCOCC3)c([N+](=O)[O-])c2)CC1 ?
ATG4B inh: inactive; SUMO1-SIM PPI: inactive; Neddylation inh: inactive; Rin1 Abl inh: 8.9; Rin1 Abl conf: inactive; GFP quencher: inactive

What do the screens show for `CC1(C(=O)Nc2ccccc2)Cc2c(-c3cccc(C(N)=O)c3)ccnc2O1` (centres undefined)?
SUMO1-SIM PPI: inactive; Neddylation inh: inactive; Rin1 Abl inh: 14.0; Rin1 Abl conf: 14.8; GFP quencher: inactive

What do the screens show for `NS(=O)(=O)c1cccc(NC(=O)COc2ncnc3c2cnn3-c2ccccc2)c1`?
ATG4B inh: inactive; SUMO1-SIM PPI: inactive; Neddylation inh: inactive; Rin1 Abl inh: inactive

Results for CC1(C(=O)Nc2ccc(Cl)cc2)Cc2c(-c3cccc(C(N)=O)c3)ccnc2O1 (centres undefined) ?
SUMO1-SIM PPI: inactive; Neddylation inh: inactive; Rin1 Abl inh: inactive

How did Cc1cccc(CN2CCN(C3CN(Cc4ccc(F)cc4)S(=O)(=O)C3)CC2)c1 (centres undefined) do in these assays?
SUMO1-SIM PPI: inactive; Neddylation inh: inactive; Rin1 Abl inh: inactive

What do the screens show for `O=c1cc(CO)oc(CN2CCN(CCO)CC2)c1O`?
ATG4B inh: inactive; SUMO1-SIM PPI: inactive; Neddylation inh: inactive; Rin1 Abl inh: 6.5; Rin1 Abl conf: inactive; GFP quencher: inactive

Results for COc1ccc(/C=N/NC(=O)c2cc(O)c(O)c(O)c2)cc1Cn1cc([N+](=O)[O-])cn1 ?
ATG4B inh: inactive; SUMO1-SIM PPI: inactive; Neddylation inh: inactive; Rin1 Abl inh: 29.3; Rin1 Abl conf: 29.4; GFP quencher: 11.0

How did O=C(Cc1ccc(NC2=NC3CS(=O)(=O)CC3S2)cc1)NCc1ccccc1 (centres undefined) do in these assays?
ATG4B inh: inactive; SUMO1-SIM PPI: inactive; Neddylation inh: inactive; Rin1 Abl inh: inactive

Results for CN(C)S(=O)(=O)c1cccc(NC(=S)N/N=C/c2ccc(O)c(O)c2O)c1 ?
ATG4B inh: inactive; SUMO1-SIM PPI: inactive; Neddylation inh: inactive; Rin1 Abl inh: 26.6; Rin1 Abl conf: 18.4; GFP quencher: 10.3

How did O=C(Nc1ccn([C@H]2CC[C@@H](CO)O2)c(=O)n1)c1ccccc1 do in these assays?
ATG4B inh: inactive; SUMO1-SIM PPI: inactive; Neddylation inh: inactive; Rin1 Abl inh: 24; Rin1 Abl conf: 22; GFP quencher: inactive; GFP quench dose: inactive

What do the screens show for `O=C(O)c1ccc(-c2nc3ccccc3[nH]2)cc1`?
ATG4B inh: inactive; SUMO1-SIM PPI: inactive; Rin1 Abl inh: inactive

Results for CCCCCCCOC(=O)C1=C(C)Nc2ncnn2C1c1cccs1 (centres undefined) ?
ATG4B inh: inactive; SUMO1-SIM PPI: inactive; Neddylation inh: inactive; Rin1 Abl inh: 7.5; Rin1 Abl conf: inactive; GFP quencher: inactive

Results for CN(C)CCN1CCN(C2CN(Cc3ccccc3)S(=O)(=O)C2)CC1 (centres undefined) ?
SUMO1-SIM PPI: inactive; Neddylation inh: inactive; Rin1 Abl inh: inactive

How did COCC1OC(OC(C)C(O)c2cnc3nc(N)[nH]c(=O)c3n2)C(O)C(OC)C1O (centres undefined) do in these assays?
SUMO1-SIM PPI: inactive; Rin1 Abl inh: inactive

What do the screens show for `O=C(Cc1ccccc1)Nc1nnc(-c2cccs2)s1`?
ATG4B inh: inactive; SUMO1-SIM PPI: inactive; Neddylation inh: inactive; Rin1 Abl inh: 9.4; Rin1 Abl conf: inactive; GFP quencher: inactive

What do the screens show for `CCOC(=O)N1CCN(CCC(=O)Nc2ccc(Br)c(C)c2)CC1`?
ATG4B inh: inactive; SUMO1-SIM PPI: inactive; Neddylation inh: inactive; Rin1 Abl inh: 8.9; Rin1 Abl conf: 11; GFP quencher: inactive

Results for Cc1ccc(S(=O)(=O)C2(C(=O)NC3CCCCC3)CC2)cc1 ?
ATG4B inh: inactive; SUMO1-SIM PPI: inactive; Neddylation inh: inactive; Rin1 Abl inh: 15.8; Rin1 Abl conf: inactive; GFP quencher: inactive

Results for O=C(O)[C@H](Cc1ccccc1)N1Cc2ccccc2C1=O ?
ATG4B inh: inactive; SUMO1-SIM PPI: inactive; Neddylation inh: inactive; Rin1 Abl inh: inactive

How did O=S(=O)(NCc1c(Cl)cccc1Oc1ccccc1)c1ccccc1 do in these assays?
ATG4B inh: inactive; SUMO1-SIM PPI: inactive; Neddylation inh: inactive; Rin1 Abl inh: inactive

Results for CC1=NN(c2ccccc2)C(=O)/C1=C/c1cccc(C)c1 ?
ATG4B inh: inactive; SUMO1-SIM PPI: inactive; Neddylation inh: inactive; Rin1 Abl inh: 9.4; Rin1 Abl conf: inactive; GFP quencher: inactive

What do the screens show for `COc1ccc(/C=N/NC(=O)c2cc3c(ccc4ccccc43)o2)cc1OC`?
ATG4B inh: inactive; SUMO1-SIM PPI: inactive; Rin1 Abl inh: inactive

Compound activity: PubChem BioAssay, several laboratories
